Screens from PubChem BioAssay.
Only some compounds are listed: those with a hit (about 3.5% of all), similar ones and a draw of the others.
TEAD-YAP block – TEAD-YAP interaction inhibition; AID 1259422; 1.4% of 640,000 active; inhibition, % at 9.12 µM; HEK-TIYL cells, TEAD-Gal4/YAP UAS-luciferase luminescence; in the data active = inhibition above about 32%;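 also: 0% = median of test compound wells and 100% = reference inhibitor wells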
GPR151 ag – activates the human receptor GPR151; PathHunter beta-arrestin GPR151 cells, luminescence; activation, % at 11.2 µM; 1% of 650,000 active; AID 1508602; in the data active = activation above about 4.9%;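 also: 0% = median of compound wells and 100% = cells with positive control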
MITF primary – blocks human microphthalmia-associated transcription factor | O75030 | inhibition, % at 2.6 µM | 0.91% of 650,000 active | AlphaScreen MITF homodimerization, bead proximity signal; in the data active = inhibition above about 50%;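 also: 0% = vehicle wells with protein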
FBW7 activator – human FBW7 E3 ligase activation, primary screen; Q969H0; normalized activity (activation), % at 26.1 µM; 0.13% of 650,000 active; AlphaScreen FBW7–phospho-cyclin E peptide binding, activator screen; in the data active = normalized activity above about 1.9%;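 also: purified mutant Fbw7 with reduced substrate affinity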
Target sequence (Q969H0 whole entry, looked up): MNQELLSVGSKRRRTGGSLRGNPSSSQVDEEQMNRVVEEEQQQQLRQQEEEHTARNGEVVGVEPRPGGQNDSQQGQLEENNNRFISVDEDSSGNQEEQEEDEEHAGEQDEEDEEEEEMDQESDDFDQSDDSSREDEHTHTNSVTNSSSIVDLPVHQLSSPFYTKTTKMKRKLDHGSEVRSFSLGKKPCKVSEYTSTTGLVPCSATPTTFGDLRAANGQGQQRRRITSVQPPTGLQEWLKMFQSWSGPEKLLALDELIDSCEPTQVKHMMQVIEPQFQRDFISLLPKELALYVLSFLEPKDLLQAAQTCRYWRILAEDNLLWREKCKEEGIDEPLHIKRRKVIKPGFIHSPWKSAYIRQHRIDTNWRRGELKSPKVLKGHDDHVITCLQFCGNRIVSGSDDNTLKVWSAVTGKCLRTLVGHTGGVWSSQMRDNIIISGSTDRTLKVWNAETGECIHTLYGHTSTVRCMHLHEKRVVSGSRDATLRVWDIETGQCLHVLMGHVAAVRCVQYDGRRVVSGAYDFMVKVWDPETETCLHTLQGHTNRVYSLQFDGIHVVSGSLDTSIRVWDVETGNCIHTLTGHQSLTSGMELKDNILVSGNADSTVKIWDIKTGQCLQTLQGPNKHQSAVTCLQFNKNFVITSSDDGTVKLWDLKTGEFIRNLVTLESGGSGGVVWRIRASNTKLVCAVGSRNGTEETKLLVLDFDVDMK
* = called active by the depositor.

SMILES	TEAD-YAP block	GPR151 ag	MITF primary	FBW7 activator
Cc1cccc(NC(c2cccc(O)c2)c2ccc3ccc(C)nc3c2O)n1 (stereo unspecified)	11	0	17	0
Cc1ccc2ncnc(NCCc3ccccc3)c2c1	50*	1	11	0
O=C1OC(OC(=O)c2ccccc2Br)C(Nc2ccccc2)=C1Cl (stereo unspecified)	-12	0	10	0
CNC(=O)c1ccc2c(c1)N=C(C)c1c(C)ccc(C)c1S2	48*	1	20	1
CC(=O)c1ccc(N2CCN(C(=S)NCC3CCCO3)CC2)cc1 (stereo unspecified)	-2	1	6	0
CCN1C(C(=O)c2ccccc2)=C(NC(=O)c2ccc(Cl)cc2)c2ccccc2S1(=O)=O	8	-1	0	0
C=CCN=c1scc(-c2ccco2)n1/N=C/c1ccc(O)c(O)c1O	55*	-1	3	-1
O=C(C1CC12CCN(Cc1ccc3c(c1)OCO3)CC2)N1CCN(Cc2ccccn2)CC1 (stereo unspecified)	5	1	10	0
CCCCNC(=O)CCn1nc(-c2ccccc2)c2ccccc2c1=O	-3	0	3	0
Cc1ccc2cc(-c3nc4ccccc4[nH]3)c(=O)oc2c1	-19	-3	21	2.4*
O=C(CCNC(CO)C(=O)O)c1ccc(F)cc1 (stereo unspecified)	8	-1	4	0
COC(=O)c1c(NC(=O)/C=C/C(=O)O)sc(Cc2ccccc2)c1C	36*	-1	2	1
Fc1ccc(Nc2ccn3ncc(-c4cccs4)c3n2)cc1Cl	5	3	16	0
COc1cc(C2C3=C(CC(c4ccccc4)CC3=O)Nc3ccccc3N2C(=O)CCC(=O)O)cc(OC)c1OC (stereo unspecified)	7	1	10	1
CCOC(=O)c1cc(C(C)C)sc1NC(=O)/C=C/C(=O)O	45*	0	13	0
c1csc(CNc2ncnc3ccccc23)c1	51*	2	3	0
COc1ccc(C2(C(=O)NC(C)c3nc(-c4cccnc4)n[nH]3)CCCCC2)cc1 (stereo unspecified)	1	0	1	0
COc1ccc(-n2c(=S)[nH]c3cc(C(=O)Nc4cccc(C)c4)ccc3c2=O)c(OC)c1	48*	2	8	0
CC(=O)N1CCN(c2nc(-c3ccccc3)c3cc(Cl)ccc3n2)CC1	3	1	13	0
N/C(=N\OC(=O)c1ccccc1Br)c1ccc(Cl)cc1	-54	0	6	0
CC(=O)Nc1ccccc1NC(=O)C/C(C)=N/NC(=O)c1ccncc1	-5	1	6	0
CN(C)c1ccc(/C=C2\N=C(c3ccccc3F)N(c3ccc(O)cc3)C2=O)cc1	60*	0	10	0
Cc1ccc(Nc2nnc(Sc3nnnn3-c3ccccc3)s2)cc1	53*	-1	7	1
COc1ccc(-c2nc3ccccc3c(=O)n2NCc2cccc(Oc3ccccc3)c2)cc1	78*	0	0	0
Cc1cccc(N2CCN(C(=O)c3cc(S(=O)(=O)N4CCCC4)cn3C)CC2)c1C	58*	-1	-12	0
SMILES	TEAD-YAP block	GPR151 ag	MITF primary	FBW7 activator
Cc1cc(S(=O)(=O)NC(c2ccccc2)c2ccccc2)ccc1-n1cnnn1	-4	-1	-3	0
Cn1cc(-c2ccc3cnc(Nc4ccc(-n5ccnc5)cc4)nc3c2)cn1	72*	-1	7	0
COc1ccc(Cl)cc1C(=O)N1CCN(c2ccccc2OC)CC1	54*	-1	6	0
CCCCNC1CCN(c2cccc(NC(=O)c3ccccc3OC)c2)CC1	41*	3	29	0
O=C(NCc1ccco1)c1ccc(N2CC3CC(C2)c2cccc(=O)n2C3)c(NC(=O)c2ccncc2)c1 (stereo unspecified)	45*	0	2	0
C=CCOc1ccc(/C=C2\SC(NC(C)=O)=NC2=O)cc1OCC	9	1	6	0
O=C(CSc1nc2ccccc2c(=O)n1NC(=O)c1ccccc1)c1ccc(Br)cc1	-3	-1	10	0
CCOC(=O)c1ccc(NC(=O)c2ccc3c(c2)C(=O)N(c2ccc(C(=O)OCC)cc2)C3=O)cc1	-7	0	-13	1
Cc1cc2ncn(CC3CCN(C(=O)c4ccccc4Br)CC3)c2cc1C	40*	-1	37	0
Cc1ccc2c(c1)sc(=NC(=O)c1ccc(S(=O)(=O)N(C)C)cc1)n2C	-2	1	-5	0
COc1ccc(S(=O)(=O)NCC2CCCN(C(=O)C3=CCCC3)C2)cc1 (stereo unspecified)	3	1	2	0
COc1cc(/C=C2\NC(=S)NC2=O)ccc1O	31	-1	26	0
NNC(=O)C(Cc1ccc(O)cc1)NC(=O)C(CO)NC(=O)OCc1ccccc1 (stereo unspecified)	13	-1	9	2.1*
CN(C)c1ccc(N=Cc2ccccc2)cc1	23	0	19	0
Cc1cc(NC(=O)c2ccc3c(c2)C(=O)N(CC2CCCO2)C3=O)no1 (stereo unspecified)	-3	0	1	0
N#Cc1ccsc1NC(=O)c1ccccc1	-12	-3	-13	0
CCOC(=O)c1nn(-c2ccc3c(c2)OCCO3)cc1O	43*	-4	-9	0
COc1ccc(CCNc2nc(-c3ccc(N4CCOCC4)nc3)nc3c2ncn3-c2ccsc2)cc1	-1	1	-1	0
COCCNc1ccnc2c(-c3cccc(C(=O)O)c3)cnn12	99*	1	-2	0
COC(=O)C1=C(N)OC2=C(C(=O)CC(C)(C)C2)C1c1ccccc1F (stereo unspecified)	6	-2	11	0
CN1CCN(S(=O)(=O)c2ccc(Cl)c(Cl)c2Cl)CC1	-3	0	11	0
CC1CN(Cc2cc(Cl)c3cccnc3c2O)CC(C)O1 (stereo unspecified)	24	-1	56*	0
COC(=O)c1[nH]c2ccccc2c1/C=C1/C(=O)Nc2ccccc21	21	-1	6	0
CCn1c2ccccc2c2cc(CN3CCCC(O)C3)ccc21 (stereo unspecified)	3	0	25	0
COc1ccccc1C1(O)CCN(Cc2cccnc2)CC1	7	0	6	0
SMILES	TEAD-YAP block	GPR151 ag	MITF primary	FBW7 activator
O=C(Nc1ccccc1OC(F)F)c1ccc(F)cc1	-18	1	7	0
c1ccc(Oc2nc(NCCN3CCOCC3)c3ncn(-c4ccccc4)c3n2)cc1	34*	1	20	0
COc1ccc(C=Nc2ccccc2C(N)=O)c2ccccc12	60*	0	24	0
CC(C)c1ccc(/C=C2\N=C(c3ccc(Cl)c([N+](=O)[O-])c3)OC2=O)cc1	-3	1	6	0
CCOc1ccccc1Nc1c(-c2ccccc2)c(=O)c1=O	-8	-1	-1	0
CCc1ccc(N(CC(=O)NC(C)CC)S(C)(=O)=O)cc1 (stereo unspecified)	11	-1	18	1.9*
COc1cc2nc(C)n(C(=S)S)c2cc1OC	56*	0	14	0
COc1ccc(C)cc1NS(=O)(=O)c1ccc(NC(=O)c2ccc(F)cc2)cc1	16	4	-8	0
